Results reported in PubChem BioAssay (NCATS).
Inconclusive results are not listed. Calls of active or inactive are those of the source. Calls come from the whole dose curve; as a rule, active = well fitted cell-killing curve with a large enough effect; inconclusive = small, poorly fitted or top-dose-only effect; inactive = flat fitted curve, though single readings scatter.

experiment: qHTS of pediatric cancer cell lines to identify multiple opportunities for drug repurposing: Primary screen for BT-37 cells (AID 1347094); settings: BT-37 viability, CellTiter-Glo luminescence, 48 h; series mostly up to 57.3 µM
How it was run: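 Cells seeded at 500-1,000 cells/well in growth media, rested 5 hours at 37 degrees C, 5% CO2, then dosed; MIPE compounds at 11-point (from 0.78 nM) and NPC at 8-point (from 0.59 nM) final concentrations. Viability by CellTiter-Glo luminescence after 48 hours.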
Potency is the fitted concentration of half-maximal effect.

Row | Compound | Potency
1 | Fc1cc(-c2cccc3ncc(-c4cnn(C5CCNCC5)c4)nc23)cc(F)c1CN1CCOCC1 | 24.3 µM (active)
2 | O=C(Nc1nc2cccc(-c3ccc(CN4CCS(=O)(=O)CC4)cc3)n2n1)C1CC1 | 19.3 µM (active)
3 | C=CC(=O)Nc1cccc(Oc2nc(Nc3ccc(N4CCN(C)CC4)cc3OC)ncc2Cl)c1 | 27.3 µM (active)
4 | CN(C)CCCN=c1c2ccccc2n(C)c2[nH]c(=O)n(C)c(=O)c12 | 4.85 µM (active)
5 | CC(=O)Nc1sc2c(c1-c1nc3ccccc3s1)CNC2 | 15.3 µM (active)
6 | Nc1nccc(Oc2ccc(NC(=O)c3c[nH]cc(-c4ccc(F)cc4)c3=O)cc2F)c1Cl | 2.17 µM (active)
7 | CC1(O)CC(c2nc(-c3ccc4ccc(-c5ccccc5)nc4c3)c3c(N)nccn23)C1 (stereo not drawn) | 19.3 µM (active)
8 | COc1cc2c(Oc3ccc4[nH]c(C)cc4c3F)ncnc2cc1OCCCN1CCCC1 | 24.3 µM (active)
9 | CC(=O)c1c(C)c2cnc(Nc3ccc(N4CCNCC4)cn3)nc2n(C2CCCC2)c1=O | 24.3 µM (active)
10 | Cn1cncc1[C@@](N)(c1ccc(Cl)cc1)c1ccc2c(c1)c(-c1cccc(Cl)c1)cc(=O)n2C | 21.7 µM (active)
11 | Cc1cn2c(-c3cn[nH]c3)cnc2c(Nc2ccc(C(=O)N3CCNCC3)cc2F)n1 | 17.2 µM (active)
12 | Cc1cc(N2CCOCC2)cc2[nH]c(-c3c(NC[C@@H](O)c4cccc(Cl)c4)cc[nH]c3=O)nc12 | 24.3 µM (active)
13 | CCN1CCN(CC(=O)Nc2ccc(-c3cccc4c(=O)cc(N5CCOCC5)oc34)c3sc4ccccc4c23)CC1 | 4.85 µM (active)
